# Screening data: PubChem, Sanford-Burnham Center for Chemical Genomics
# A selection: hits, their analogues and other compounds. The true share with any hit is near 4.1%.
# NALP1 inh: NALP1 inflammasome inhibitors in reconstituted yeast, colorimetric, S. cerevisiae, triplicate retest; S. cerevisiae NALP1/ASC/caspase-1 growth, X-gal OD620, 72 h; inhibition, % at 10 µM; actives 0.61% (n = 280,000); AID 2071, 2009; in the data active = inhibition mostly above about 24%, no sharp cut-off; inactive = mostly below about 32%
# NLRP3 yeast inh: NALP3 inflammasome inhibitors in reconstituted yeast, primary screen, luminescence, uHTS; Yeast reconstituted NLRP3/ASC/caspase-1, beta-gal luminescence, 24 h; inhibition, % at 10 µM; actives 0.39% (n = 330,000); AID 2825, 2010;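 active = inhibition of 50% or more; inactive = inhibition below 50%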
# TIM10 inh: growth inhibitors of isogenic TIM10 control yeast, primary screen, counter-screen for tim10-1 yeast inhibitor project, luminescence, uHTS; inhibition, % at 10 µM; S. cerevisiae TIM10 strain growth, BacTiter-Glo luminescence, 24 h; actives 1.4% (n = 330,000); AID 463195, 2010;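 active = inhibition of 40% or more at the single tested concentration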;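 also: wild-type TIM10 isogenic control strain grown at permissive 25 °C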
# tim10-1 inh: growth inhibitors of tim10-1 mutant yeast, primary screen, luminescence, uHTS. actives 2.2% (n = 330,000). S. cerevisiae tim10-1 ts strain growth, BacTiter-Glo, 24 h. inhibition, % at 20 µM;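 active = inhibition of at least 40%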;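 also: mutant grown at 25 °C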
# tim23-1 inh: growth inhibitors of tim23-1 mutant yeast, primary screen, luminescence, uHTS; S. cerevisiae tim23-1 growth, BacTiter-Glo luminescence, 24 h; inhibition, % at 20 µM; actives 1.3% (n = 330,000);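 active = growth inhibition of the mutant yeast at or above 50%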;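 also: temperature-sensitive mutant grown at 25 °C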
# tim10-1 conf: growth inhibitors of tim10-1 mutant yeast, confirmation, single concentration, luminescence, S. cerevisiae; actives 56% (n = 7,400); shares compounds with tim10-1 inh; inhibition, % at 20 µM; S. cerevisiae tim10-1 ts strain growth, BacTiter-Glo, 24 h; AID 463213, 2010;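 active = inhibition of yeast growth at or above a set limit in either of two repeat tests at 20 µM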;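 also: tim10-1 mutant grown at permissive 25 °C to find synthetic lethal compounds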
# A number is an active result; 0 = inactive; - = not tested or not shown.
SMILES,NALP1 inh,NLRP3 yeast inh,TIM10 inh,tim10-1 inh,tim23-1 inh,tim10-1 conf
Cc1cccc(COC(=O)CCCNC(=O)c2ccc(Cl)cc2)c1,-,0,0,0,0,-
S=C(Nc1ccc2[nH]ccc2c1)NC1CCCCC1,0,0,0,42,0,0
CN1C(=S)SC(C)(C)C1(C)NO (stereo not given),0,0,0,71,0,0
CC1CCN(c2ccc(S(=O)(=O)N3CCC(C)CC3)cc2N)CC1,0,0,0,41,0,0
CCOC(=O)C(=Cc1c[nH]c2ccc(S(=O)(=O)N(C)C)cc12)C(=O)OCC,-,0,0,0,0,-
CC(Oc1ccc2ccc(=O)oc2c1)C(=O)NCCN1CCOCC1 (stereo not given),0,0,0,0,0,-
O=C1c2ccccc2S(=O)(=O)c2cc(C(=O)N3CCN(c4ccc(Cl)cn4)CC3)ccc21,-,0,0,43.8,0,42.3
CC(C)=CCC1=C(OCC(=O)O)C(=O)c2ccccc2C1=O,0,0,0,52,0,44
O=C(CSc1nc2ccccc2c(=O)n1CCCN1CCOCC1)Nc1ccccc1OC(F)F,-,0,0,0,0,-
COc1ccc(C(C(=O)NC2CCCC2)N(C(=O)c2ccoc2C)c2ccc(C)c(C)c2)cc1 (stereo not given),0,0,0,41.1,0,0
CC(=O)Nc1ccc(C(=O)OCCc2ccccc2)cc1,0,0,0,42,0,33
O=C(NCCS(=O)(=O)N1CCN(c2ccc(F)cc2)CC1)C12CC3CC(CC(C3)C1)C2,-,0,0,41.5,0,0
COc1ccc(N2CCN(C(=O)c3ccc(NC(=O)C4=CSCCO4)cc3)CC2)cc1,0,0,0,43,0,29
O=C(O)/C(=C\c1ccc(Cl)c([N+](=O)[O-])c1)c1ccc(S(=O)(=O)N2CCCCC2)s1,0,0,0,0,0,-
COCCOC(=O)C1=C(C)NC(=O)NC1c1ccc(-c2cc(Cl)ccc2Cl)o1 (stereo not given),0,0,0,0,0,-
CC(C)(C)C(=O)O/N=C(\N)c1c(Cl)cccc1Cl,0,0,0,0,0,-
Cc1ccc(NC(=O)C(=O)c2c[nH]c3ccccc23)cc1,0,0,0,0,0,-
Cc1ccc(/C=C/C(=O)N2CC(C)CC(C)C2)o1 (stereo not given),0,0,0,43,0,0
COC(=O)c1c(NC(=O)c2nn(C)cc2Cl)sc2c1CCCC2,0,0,0,50,0,0
CC(=O)N(Cc1ccc2c(c1)OCO2)C1CC(=O)N(CCc2ccccc2)C1=O (stereo not given),0,0,0,0,0,-
COc1ccc(-c2nnc3c4ccccc4c(C)nn23)cc1,0,0,0,48.7,0,0
COc1ccccc1NC(=O)C(C)OC(=O)CCC1CCCCC1 (stereo not given),0,0,0,0,0,-
CCOC(=O)C1(S(=O)(=O)c2ccc(Cl)cc2)CCN(Cc2ccc(C)cc2)CC1,0,0,0,50,0,0
CCn1nc(NC(=O)c2ccccc2)c2cc3cccc(C)c3nc21,0,0,0,45.8,0,31.7
CN1C(=O)/C(=C2\SC(N)=NC2=O)c2ccccc21,0,0,0,0,0,-
SMILES,NALP1 inh,NLRP3 yeast inh,TIM10 inh,tim10-1 inh,tim23-1 inh,tim10-1 conf
C=CCOC(=O)C(C#N)c1nc2ccccc2nc1N1CCN(Cc2ccc3c(c2)OCO3)CC1 (stereo not given),0,0,0,41,0,0
COc1ccc(NC(=O)c2ccc3c(c2)N(C)CCS3)cc1,0,0,0,0,0,-
CC1CCN(S(=O)(=O)c2ccc3ccccc3c2)CC1,0,0,0,44,0,31
CC(C(=O)N1CCN(c2ccc(Cl)cc2)CC1)c1ncc(C(F)(F)F)cc1Cl (stereo not given),0,0,0,43,0,0
O=C(N/N=C/c1cccs1)c1cc(-c2ccc3ccccc3c2)n[nH]1,-,0,0,0,0,-
CN(C)S(=O)(=O)N1CCN(CC(O)COc2ccc3cc(Br)ccc3c2)CC1 (stereo not given),0,0,0,0,0,-
COc1ccc(CC(=O)Oc2ccc(C)cc2Br)cc1S(=O)(=O)N1CCOCC1,-,0,0,0,0,-
N#C/C(=C\c1ccc(-c2nc3ccccc3s2)o1)C(N)=O,-,0,0,40,0,0
S=C(Nc1cccnc1)NC1CCCCCCC1,0,0,0,50,0,45
CCc1nc(SCc2nc3ccccc3[nH]2)c2oc3ccccc3c2n1,0,0,0,40,0,0
Cc1cccc(Cn2c(N3CCN(C)CC3)nc3c2c(=O)n(C)c(=O)n3C)c1,0,0,0,0,0,-
Cc1ccc(NC(=O)Cc2ccccc2)cc1S(=O)(=O)N1CCOCC1,-,0,0,0,0,-
COc1ccccc1C(=O)NCCC(=O)OCC(=O)Nc1ccc(S(N)(=O)=O)cc1,-,0,0,0,0,-
Cc1ccccc1Nc1cccc2nonc12,0,0,0,0,0,-
Oc1c(Cl)cc(Cl)cc1CNc1ccc(Br)cn1,0,0,0,55,0,63
O=C(NCCOc1ccc(Cl)cc1)C1CC(=O)N(c2ccc3c(c2)OCCO3)C1 (stereo not given),-,0,0,0,0,-
Nc1nnc(-c2ccc(F)cc2)s1,0,0,0,0,0,-
O=C(NCCc1ccc(Cl)cc1)/C(=C/c1cccnc1)NC(=O)c1ccccc1,0,0,0,0,0,-
O=C(Nc1nccs1)c1ccc(Br)c(S(=O)(=O)N2CCOCC2)c1,0,0,0,48,0,32
c1cncc(-c2nc(N3CCCCCC3)c3ccccc3n2)c1,0,0,0,50,0,32
CCCc1cc(NC(=O)CCl)n(-c2ccccc2)n1,0,0,0,0,0,-
CN(C(=S)NC1CCCCC1)C1(c2ccccc2Cl)CCCCC1=O (stereo not given),0,0,0,46,0,35
CCC1CCc2c(sc(N)c2C(N)=O)C1 (stereo not given),-,0,0,0,0,-
N#C/C(=C/c1ccc(O)cc1)C(=O)NCc1ccc(Cl)cc1,0,0,0,0,0,-
CCOC(=O)c1ccc2[nH]c3c(c2c1)CCCC3,0,0,0,42.3,0,34.2
SMILES,NALP1 inh,NLRP3 yeast inh,TIM10 inh,tim10-1 inh,tim23-1 inh,tim10-1 conf
FC(F)(F)c1cccc(Sc2nc(-c3ccccc3)nnc2C(F)(F)F)c1,0,0,0,0,0,-
O=C(COc1ccc(Cl)cc1Cl)N/N=C/c1ccc[nH]1,0,0,0,44.2,0,0
O=C(N/N=C/c1ccc(O)cc1)NC12CC3CC(CC(C3)C1)C2,0,0,0,50,0,35
Clc1ccccc1-c1ncnc2ccc(Br)cc12,0,0,0,0,0,-
N#CCCN1CCC(NC(=O)OCc2ccccc2)CCC1=O (stereo not given),0,0,0,0,0,-
O=C(Nc1ccc(NC(=O)C2CC2)nc1)c1cccs1,0,0,0,0,0,-
